Measured values: PubChem BioAssay AID1159580 (chemical genetic matrix, 2015)
Several values for one entry are separate records, joined by “and”; a condition that tells them apart may be missing. Equal values may be shown once. The whole screen tested about 5,500 compounds, of which about 2,000 (36%) were called active. Not shown: some 18% with an inconclusive outcome. No stated cut-off is given here; in the data, active means normalized growth mostly below about 0.91 (no sharp cut-off); inconclusive means no clear call, values can overlap the other calls; inactive means mostly above about 0.92. Some of the results follow.

Assay: chemical genetic growth profiling, strain panel (AID 1159580);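 further: tested at 20 µM; growth read once vehicle control cultures reached saturation at 30 °C; 1 = growth at the plate median or of vehicle wells; lower values mean less growth of the strain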
Conditions: S. cerevisiae deletion strains, growth OD

Measured: normalized growth

COc1cc2c3cc1Oc1cc(ccc1O)C[C@@H]1c4c(cc(OC)c(O)c4Oc4ccc(cc4)C[C@@H]3N(C)CC2)CC[N+]1(C)C
inactive: locus YAL021C, strain ccr4, active compounds read low 1 | locus YAL026C, strain drs2, active compounds read low 0.976 | locus YAL030W, strain snc1, active compounds read low 1.01 | locus YBL061C, strain skt5, active compounds read low 1 | locus YBR009C, strain hhf1, active compounds read low 0.943 | locus YBR021W, strain FUR4, active compounds read low 0.998 | locus YBR023C, strain chs3, active compounds read low 0.997 | locus YBR171W, strain sec66, active compounds read low 1.01 | locus YBR229C, strain ROT2, active compounds read low 1 | locus YBR231C, strain swc5, active compounds read low 1.02 | locus YBR279W, strain paf1, active compounds read low 0.991 | locus YCL011C, strain gbp2, active compounds read low 0.954 | locus YCL016C, strain dcc1, active compounds read low 0.939 | locus YCL029C, strain bik1, active compounds read low 0.999 | locus YCL069W, strain vba3, active compounds read low 0.998 | locus YCR088W, strain abp1, active compounds read low 0.997 | locus YDL005C, strain med2, active compounds read low 1 | locus YDL035C, strain GPR1, active compounds read low 1 | locus YDL040C, strain nat1, active compounds read low 1.01 | locus YDL074C, strain BRE1, active compounds read low 1.02 | locus YDL101C, strain DUN1, active compounds read low 1.02 | locus YDL185W, strain tfp1, active compounds read low 1.01 | locus YDL192W, strain arf1, active compounds read low 0.998 | locus YDR001C, strain nth1, active compounds read low 0.972 | locus YDR069C, strain doa4, active compounds read low 1.02 | locus YDR101C, strain arx1, active compounds read low 1 | locus YDR137W, strain rgp1, active compounds read low 1 | locus YDR159W, strain sac3, active compounds read low 0.927 | locus YDR162C, strain NBP2, active compounds read low 1.03 | locus YDR195W, strain ref2 1.01 | locus YDR297W, strain sur2, active compounds read low 1 | locus YDR318W, strain mcm21, active compounds read low 0.994 | locus YDR334W, strain swr1, active compounds read low 0.979 | locus YDR335W, strain msn5, active compounds read low 0.995 | locus YDR388W, active compounds read low 1 | locus YDR392W, strain spt3, active compounds read low 0.769 | locus YDR502C, strain sam2, active compounds read low 1 | locus YEL003W, strain gim4, active compounds read low 1 | locus YEL037C, strain rad23, active compounds read low 0.999 | locus YEL061C, strain CIN8 (second series), active compounds read low 0.967 | locus YEL061C, strain CIN8, active compounds read low 1.01 | locus YER015W, strain faa2, active compounds read low 0.996 | locus YER016W, strain bim1, active compounds read low 0.988 | locus YER110C, active compounds read low 1.01 | locus YER111C, strain swi4, active compounds read low 0.994 | locus YER155C, strain BEM2 (second series), active compounds read low 1.05 | locus YER155C, strain BEM2, active compounds read low 1.02 | locus YER167W, strain BCK2, active compounds read low 1.01 | locus YFR010W, strain ubp6, active compounds read low 0.989 | locus YGL078C, strain dbp3, active compounds read low 0.993 | locus YGL086W, strain mad1, active compounds read low 1.03 | locus YGL167C, strain pmr1, active compounds read low 1 | locus YGL173C, strain kem1, active compounds read low 1 | locus YGL227W, strain vid30, active compounds read low 0.981 | locus YGL240W, strain doc1, active compounds read low 1.02 | locus YGL248W, strain PDE1, active compounds read low 1.02 | locus YGL253W, strain hxk2, active compounds read low 0.978 | locus YGR135W, strain pre9, active compounds read low 0.989 | locus YGR252W, strain gcn5, active compounds read low 0.947 | locus YHR013C, strain ard1, active compounds read low 0.943 | locus YHR027C, strain rpn1, active compounds read low 0.988 | locus YHR030C, strain SLT2, active compounds read low 1 and 0.98 | locus YHR079C, strain IRE1 (second series), active compounds read low 1.01 | locus YHR079C, strain IRE1, active compounds read low 0.981 | locus YHR094C, strain hxt1, active compounds read low 0.996 | locus YHR129C, strain ARP1, active compounds read low 1.02 | locus YHR142W, strain chs7, active compounds read low 1 | locus YHR200W, strain rpn10, active compounds read low 0.993 | locus YIL066C, strain RNR3, active compounds read low 1.01 | locus YIL073C, strain SPO22, active compounds read low 1.07 | locus YIL125W, strain kgd1, active compounds read low 1.01 | locus YIR030C, strain dcg1, active compounds read low 0.997 | locus YJL092W, strain hpr5, active compounds read low 0.988 | locus YJL095W, strain BCK1 (second series), active compounds read low 1 | locus YJL095W, strain BCK1, active compounds read low 1.06 and 0.983 | locus YJL115W, strain asf1, active compounds read low 0.983 | locus YJL129C, strain trk1, active compounds read low 1 | locus YJL134W, strain LCB3, active compounds read low 1.01 | locus YJL154C, strain vps35, active compounds read low 0.992 | locus YJL164C, strain tpk1, active compounds read low 0.957 | locus YJL166W, strain qcr8, active compounds read low 1.04 | locus YJL168C, strain set2, active compounds read low 1.01 | locus YJL187C, strain SWE1 (second series), active compounds read low 1.04 | locus YJL187C, strain SWE1, active compounds read low 1.01 | locus YJR043C, strain POL32, active compounds read low 0.991 | locus YJR066W, strain TOR1, active compounds read low 0.969 | locus YJR075W, strain HOC1, active compounds read low 1.03
